From PubChem BioAssay
D1 agonist: human D1 receptor agonism; P21728; activation, % at 2 µM; 1% of 360,000 active; AID 504660; HEK293 T-REx D1 cells, calcium flux, agonist mode
Target sequence (P21728 whole entry, looked up): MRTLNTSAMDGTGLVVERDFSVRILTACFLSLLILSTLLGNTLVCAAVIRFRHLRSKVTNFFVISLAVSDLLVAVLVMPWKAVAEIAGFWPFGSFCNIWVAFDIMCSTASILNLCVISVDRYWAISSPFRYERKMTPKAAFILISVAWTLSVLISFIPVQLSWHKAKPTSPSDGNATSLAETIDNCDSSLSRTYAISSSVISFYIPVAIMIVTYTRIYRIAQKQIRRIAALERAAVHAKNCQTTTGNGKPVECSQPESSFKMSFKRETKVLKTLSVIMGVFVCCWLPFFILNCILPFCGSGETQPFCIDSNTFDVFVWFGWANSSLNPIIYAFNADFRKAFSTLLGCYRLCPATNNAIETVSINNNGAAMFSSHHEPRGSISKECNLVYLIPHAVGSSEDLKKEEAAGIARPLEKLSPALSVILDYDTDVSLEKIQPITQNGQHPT
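Agonism was scored from calcium flux recorded over 180 s (1 read/s) after pintool compound addition, following a 10-cycle baseline. Cells were inducible force-coupled HEK293 TREx D1, plated overnight at 30 C and loaded with no-wash calcium dye.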
D1 antagonist: human D1 dopamine receptor antagonism; HEK293 TREx D1 cells, calcium flux, dopamine EC80; hits give low values; activity change, negative = inhibition, % at 10 µM; 3.2% of 360,000 active; AID 504652; in the data active = activity change below about -30%
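Tetracycline-induced HEK293 T-REx cells with force-coupled D1 receptor were loaded with a no-wash calcium dye. Compound was added after a 10 s baseline and read kinetically for 180 s; EC80 dopamine was then added and calcium flux followed another 180 s.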
D1 potentiator: human D1 dopamine receptor positive modulation; AID 504651; HEK293 TREx D1 cells, calcium flux, dopamine EC20 potentiation; 0.036% of 360,000 active; P21728; potentiation, % at 10 µM; in the data active = potentiation above about 30%
TRHR agonist: TRH receptor (human) agonism; activation, % at 2 µM; TRHR cells, calcium flux fluo-8, FDSS agonist mode; P34981; 0.18% of 360,000 active
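Steps: seed TRHR cells overnight; add fluo-8 no-wash Ca dye, RT 30 min–1.5 h; record 10 s baseline; pin-transfer compounds; monitor fluorescence 1 cycle/s for the agonist window. Calcium increases flag candidate agonists.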
TRHR PAM: allosterically enhances the human TRH receptor; TRHR cells, fluo-8 calcium fluorescence, EC20 TRH enhancement; P34981; enhancement, % at 2 µM; 0.66% of 360,000 active; in the data active = enhancement above about 30%
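TRHR-expressing cells loaded with fluo-8 calcium dye were read kinetically (ex 480/em 530) during compound addition, then stimulated with an EC20 of TRH (10 nM final). Enhancement of the Gq-mediated intracellular calcium response was scored.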
A number is an active result; i = inactive; nt = no result given; ! = a repeat was not active. An excerpt weighted towards active compounds, which were near 4.6% of everything screened. Rule as the data show it, unless noted: active = activation above about 30%; inactive = the rest.

SMILES	D1 agonist	D1 antagonist	D1 potentiator	TRHR agonist	TRHR PAM
Cc1cc(=O)oc(C)c1C(=O)NCCc1ccccc1	i	-32	i	i	i
Cc1c(NC(=O)c2ccccc2F)cccc1-c1nc2cccnc2s1	i	-80	i	i	i
Cc1ccc(O)c(-c2ccnc3cc(-c4ccc(Cl)cc4)nn23)c1	i	i	i	i	i
COc1ccc(Cl)cc1NC(=O)NCc1ccc2c(c1)OCO2	i	-33	i	i	i
COc1ccc(/C=N/NC(=O)CNC(=O)/C=C/c2ccco2)cc1OC	i	i	i	i	i
Cc1c(NS(=O)(=O)c2cc(Br)cc3c2N(C(=O)C2CC2)CC3)c(=O)n(-c2ccccc2)n1C	i	i	i	i	i
Cc1cccc(N2CCN(C(=O)c3ccccn3)CC2C)c1 (configuration not stated)	i	i	i	i	i
Cn1cc(C=C2C(=O)OC3(CCCCC3)OC2=O)c2ccccc21	i	-30	i	i	i
O=C(c1ccc2nccnc2c1)N1CCN(c2cccc(C(F)(F)F)c2)CC1	i	i	i	i	31
CC(C)(C)c1ccc(-n2nc(C#N)c(Cl)cc2=O)cc1	i	-40.8	i	i	i
CC(NCC(O)COc1ccc2ccccc2c1)c1ccccc1 (configuration not stated)	42	i	i	i	i
CC(=O)Nc1ccc(S(=O)(=O)NCCOc2ccc(Cl)cc2C)cc1	i	i	i	i	i
O=C(CCN=C1NS(=O)(=O)c2ccccc21)OCC(=O)c1ccccc1	i	i	i	i	i
COc1cccc(-c2cc(C(F)(F)F)n3nc(C(=O)N4CCCCC4c4cccnc4)cc3n2)c1 (configuration not stated)	i	-49.1	i	i	i
S=C(NCc1ccco1)N1CCN(c2ccc(Cl)cc2)CC1	i	i	i	i	40
COc1ccc(CNC(=O)Cn2c(=O)nc(-c3ccccc3F)c3cc(Cl)ccc32)cc1OC	i	i	i	i	i
O=C(COc1ccc(Cl)cc1)Nc1ccc2nc(SCC(=O)N3CCCC3)sc2c1	i	i	i	i	i
CC1CCN(C2CCN(S(=O)(=O)c3ccc(F)cc3)CC2)CC1	i	-33	i	i	i
COc1ccc(C(=O)/C=C/c2cn(CC(O)CN(CC(C)C)CC(C)C)c3ccccc23)cc1 (configuration not stated)	i	i	i	i	i
COc1ccc2c(c1)nc(SCC(=O)c1cccs1)n2C	i	-35.8	i	i	i
Cc1cc(-c2ccc(C)c(S(=O)(=O)NCCc3ccc(S(N)(=O)=O)cc3)c2)on1	i	-63.5!	i	i	i
Oc1cncc(-c2cccnc2)c1	i	nt	i	i	31
COc1ccc(Nc2nc(NN)nc(Nc3ccc(OC)cc3)n2)cc1	i	-31	i	i	i
COC(=O)c1ccc(Cn2ncc3c4sc(C)cc4n(C)c3c2=O)cc1	i	i	i	i	i
Cn1cc(C(=O)C(=O)NC2CCCCC2)c2ccccc21	i	i	i	i	i
SMILES	D1 agonist	D1 antagonist	D1 potentiator	TRHR agonist	TRHR PAM
CSc1ccc(C2c3c(-c4ccccc4O)n[nH]c3C(=O)N2Cc2ccncc2)cc1 (configuration not stated)	i	i	i	i	i
CN(C)c1cccc(C(=O)N(C)C2CCCN(Cc3ccccc3F)C2)c1 (configuration not stated)	i	i	i	i	31.1
CCCc1cc(N2CCN(c3ccc(OC)cc3)CC2)n2cnnc2n1	i	-33	i	i	i
COc1ccc(OCCNc2cc(N3CCCCC3)ccc2[N+](=O)[O-])cc1	i	i	i	i	i
CCOc1ccc(NC(=O)Cn2c3ncccc3c(=O)n2-c2ccc(CC)cc2)cc1	i	i	i	i	i
CC(=O)c1ccc(NC(=O)CN2C(=O)COc3ccc(Cl)cc32)cc1	i	i	i	i	i
COc1ccc(C)cc1N(C)C(=O)c1sc2nc3n(c(=O)c2c1C)CCCCC3	43	i	i	i	i
